Data from PMC7862700, “An all-to-all approach to the identification of sequence-specific readers for epigenetic DNA modifications on cytosine”.

Tests used:
Test in all cases: DAPPL (digital affinity profiling via proximity ligation, sequencing); 10 mM Tris-HCl pH 7.5, 50 mM NaCl, 1 mM DTT, 4% glycerol, room temperature, 30 min; GST-TFs on glutathione beads, 16-mer random dsDNA library, 0.1% formaldehyde crosslink after washing; high values mean tight binding
Conditions in all cases: protein: recombinant; tags: N-terminal GST; dsDNA, one strand shown
FLI1 = target: T1, FLI1 (Homo sapiens, UniProt Q01543 1-452)
T1 sequence: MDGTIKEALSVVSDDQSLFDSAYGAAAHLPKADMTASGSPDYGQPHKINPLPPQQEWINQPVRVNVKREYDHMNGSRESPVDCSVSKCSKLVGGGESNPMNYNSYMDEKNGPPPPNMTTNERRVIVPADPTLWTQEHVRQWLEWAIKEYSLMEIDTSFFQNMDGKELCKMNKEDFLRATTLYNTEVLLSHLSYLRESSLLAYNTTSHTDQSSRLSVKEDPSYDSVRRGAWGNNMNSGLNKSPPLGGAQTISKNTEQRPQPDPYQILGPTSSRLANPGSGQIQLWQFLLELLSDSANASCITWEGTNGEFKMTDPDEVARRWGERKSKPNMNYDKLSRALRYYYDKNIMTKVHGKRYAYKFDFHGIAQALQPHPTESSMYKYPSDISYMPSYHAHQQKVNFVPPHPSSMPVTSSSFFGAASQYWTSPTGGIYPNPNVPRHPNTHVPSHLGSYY
Outline: (§1)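 Pools were built from human transcription factors expressed in yeast as GST fusions, captured on glutathione beads and DNA-barcoded, along with a tag-only sample. Incubation with 200 nmole of a 16-mer random double-stranded DNA library lasted 30 min at room temperature in Tris/NaCl/DTT/glycerol buffer, and was followed by washing, 0.1% formaldehyde crosslinking, proximity ligation, PCR amplification and Illumina NextSeq500 sequencing. Binding signal is the quotient of each hexamer's read frequency for a factor and its frequency for the tag-only sample.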

GABPA = target: T2, GABPA (Homo sapiens, UniProt Q06546 1-454)
T2 sequence: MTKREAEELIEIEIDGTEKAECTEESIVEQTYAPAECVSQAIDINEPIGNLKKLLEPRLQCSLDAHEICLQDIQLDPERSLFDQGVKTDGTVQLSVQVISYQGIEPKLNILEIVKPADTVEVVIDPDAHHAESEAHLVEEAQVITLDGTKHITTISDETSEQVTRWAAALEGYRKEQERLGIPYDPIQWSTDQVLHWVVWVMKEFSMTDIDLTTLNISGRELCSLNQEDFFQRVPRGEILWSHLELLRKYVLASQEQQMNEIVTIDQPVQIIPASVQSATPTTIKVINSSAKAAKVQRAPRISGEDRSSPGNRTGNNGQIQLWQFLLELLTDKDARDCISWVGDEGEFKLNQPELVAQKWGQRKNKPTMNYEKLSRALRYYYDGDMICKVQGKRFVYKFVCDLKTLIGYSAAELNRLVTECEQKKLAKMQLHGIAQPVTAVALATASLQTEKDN
Outline: as §1

ERG = target: T3, ERG (Homo sapiens, UniProt P11308 1-479)
T3 sequence: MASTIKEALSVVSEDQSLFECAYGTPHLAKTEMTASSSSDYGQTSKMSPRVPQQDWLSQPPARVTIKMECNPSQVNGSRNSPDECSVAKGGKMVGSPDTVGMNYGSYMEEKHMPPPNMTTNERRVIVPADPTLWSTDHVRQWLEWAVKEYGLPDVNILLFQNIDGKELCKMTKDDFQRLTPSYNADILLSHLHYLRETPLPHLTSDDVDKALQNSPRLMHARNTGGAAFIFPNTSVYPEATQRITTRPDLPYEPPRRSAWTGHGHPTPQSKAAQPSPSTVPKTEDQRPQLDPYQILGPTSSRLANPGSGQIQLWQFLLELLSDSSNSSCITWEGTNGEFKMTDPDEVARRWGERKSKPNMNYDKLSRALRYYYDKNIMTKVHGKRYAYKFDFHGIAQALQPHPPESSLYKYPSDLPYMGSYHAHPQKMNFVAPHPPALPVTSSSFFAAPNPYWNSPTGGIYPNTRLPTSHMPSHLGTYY
Outline: as §1

ELF1 = ELF1 (Homo sapiens, UniProt P32519 1-619)
Outline: as §1

SPIB = SPIB (Homo sapiens, UniProt Q01892 1-262)
Outline: as §1

ETV5 = ETV5 (Homo sapiens, UniProt P41161 1-510)
Outline: as §1

ELF4 = ELF4 (Homo sapiens, UniProt Q99607 1-663)
Outline: as §1

ELF3 = target: T4, ELF3 (Homo sapiens, UniProt P78545 1-371)
T4 sequence: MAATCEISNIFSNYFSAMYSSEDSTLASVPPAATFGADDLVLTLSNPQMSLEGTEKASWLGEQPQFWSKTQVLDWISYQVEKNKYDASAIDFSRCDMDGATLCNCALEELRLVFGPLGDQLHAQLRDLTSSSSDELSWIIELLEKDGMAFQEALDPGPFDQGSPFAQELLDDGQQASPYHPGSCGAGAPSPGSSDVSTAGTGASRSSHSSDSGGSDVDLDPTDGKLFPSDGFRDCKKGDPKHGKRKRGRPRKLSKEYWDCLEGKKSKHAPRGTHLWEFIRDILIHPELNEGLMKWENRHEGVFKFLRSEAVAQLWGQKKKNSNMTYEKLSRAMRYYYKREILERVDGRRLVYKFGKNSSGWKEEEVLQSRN
Outline: as §1

ETV1 = ETV1 (Homo sapiens, UniProt P50549 1-477)
Outline: as §1

ETV3L = target: T5, ETV3L (Homo sapiens, UniProt Q6ZN32 1-361)
T5 sequence: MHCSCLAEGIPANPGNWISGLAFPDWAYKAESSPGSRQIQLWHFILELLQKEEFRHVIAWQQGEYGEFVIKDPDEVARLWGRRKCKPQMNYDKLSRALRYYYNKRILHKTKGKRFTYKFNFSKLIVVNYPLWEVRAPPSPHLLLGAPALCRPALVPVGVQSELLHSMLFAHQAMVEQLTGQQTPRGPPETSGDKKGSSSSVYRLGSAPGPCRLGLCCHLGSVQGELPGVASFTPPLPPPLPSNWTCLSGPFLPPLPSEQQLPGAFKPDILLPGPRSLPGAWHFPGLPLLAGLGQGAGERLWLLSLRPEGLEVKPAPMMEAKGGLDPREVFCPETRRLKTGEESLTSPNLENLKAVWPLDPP
Outline: as §1

ETV6 = ETV6 (Homo sapiens, UniProt P41212 1-452)
Outline: as §1

EHF = target: T6, EHF (Homo sapiens, UniProt Q9NZC4 1-300)
T6 sequence: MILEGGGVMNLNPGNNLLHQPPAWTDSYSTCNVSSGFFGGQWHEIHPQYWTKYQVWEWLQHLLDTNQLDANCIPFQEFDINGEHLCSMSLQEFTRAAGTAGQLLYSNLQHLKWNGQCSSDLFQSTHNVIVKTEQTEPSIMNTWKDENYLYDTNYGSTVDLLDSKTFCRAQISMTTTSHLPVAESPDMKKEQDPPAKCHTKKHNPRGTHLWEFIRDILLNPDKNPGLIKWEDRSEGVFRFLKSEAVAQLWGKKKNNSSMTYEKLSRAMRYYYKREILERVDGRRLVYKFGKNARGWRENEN
Outline: as §1

SPI1 = SPI1 (Homo sapiens, UniProt P17947 1-270)
Outline: as §1

ETV2 = target: T7, ETV2 (Homo sapiens, UniProt O00321 1-342)
T7 sequence: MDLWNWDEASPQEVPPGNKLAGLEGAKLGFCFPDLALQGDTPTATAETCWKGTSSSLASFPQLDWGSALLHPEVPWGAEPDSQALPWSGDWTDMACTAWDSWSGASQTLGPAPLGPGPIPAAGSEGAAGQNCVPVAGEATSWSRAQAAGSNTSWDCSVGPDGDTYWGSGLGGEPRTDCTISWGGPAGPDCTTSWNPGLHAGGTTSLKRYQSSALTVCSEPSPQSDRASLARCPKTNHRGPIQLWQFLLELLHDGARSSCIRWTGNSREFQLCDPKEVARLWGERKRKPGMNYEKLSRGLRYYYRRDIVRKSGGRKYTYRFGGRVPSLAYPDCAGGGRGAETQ
Outline: as §1

ERF = target: T8, ERF (Homo sapiens, UniProt P50548 1-548)
T8 sequence: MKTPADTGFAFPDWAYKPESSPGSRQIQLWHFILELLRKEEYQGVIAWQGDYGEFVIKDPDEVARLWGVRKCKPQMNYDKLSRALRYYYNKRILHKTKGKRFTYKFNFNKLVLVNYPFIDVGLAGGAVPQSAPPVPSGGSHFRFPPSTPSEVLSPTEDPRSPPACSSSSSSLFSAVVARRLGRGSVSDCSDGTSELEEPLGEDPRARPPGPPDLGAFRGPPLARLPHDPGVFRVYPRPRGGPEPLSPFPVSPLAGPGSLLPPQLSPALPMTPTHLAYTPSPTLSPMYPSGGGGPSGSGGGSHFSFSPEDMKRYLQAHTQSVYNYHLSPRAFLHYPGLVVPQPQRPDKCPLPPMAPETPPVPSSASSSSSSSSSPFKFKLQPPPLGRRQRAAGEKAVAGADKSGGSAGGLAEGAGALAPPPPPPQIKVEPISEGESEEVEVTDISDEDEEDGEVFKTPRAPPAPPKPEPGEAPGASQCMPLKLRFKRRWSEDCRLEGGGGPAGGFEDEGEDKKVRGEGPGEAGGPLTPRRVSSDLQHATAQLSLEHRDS
Outline: as §1

ETS2 = target: T9, ETS2 (Homo sapiens, UniProt P15036 1-469)
T9 sequence: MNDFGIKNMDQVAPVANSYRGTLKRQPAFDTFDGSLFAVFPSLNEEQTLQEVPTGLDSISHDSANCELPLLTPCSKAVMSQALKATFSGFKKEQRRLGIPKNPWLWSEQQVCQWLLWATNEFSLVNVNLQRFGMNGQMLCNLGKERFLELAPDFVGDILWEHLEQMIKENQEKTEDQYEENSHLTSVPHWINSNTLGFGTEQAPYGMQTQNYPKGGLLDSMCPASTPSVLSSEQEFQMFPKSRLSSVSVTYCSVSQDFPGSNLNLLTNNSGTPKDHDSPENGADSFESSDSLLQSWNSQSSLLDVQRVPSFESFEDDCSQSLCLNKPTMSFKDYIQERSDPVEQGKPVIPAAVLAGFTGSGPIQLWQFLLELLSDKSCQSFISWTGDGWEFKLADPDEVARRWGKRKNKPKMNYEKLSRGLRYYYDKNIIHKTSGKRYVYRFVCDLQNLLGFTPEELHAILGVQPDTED
Outline: as §1

ETV3 = target: T10, ETV3 (Homo sapiens, UniProt P41162-2 1-143)
T10 sequence: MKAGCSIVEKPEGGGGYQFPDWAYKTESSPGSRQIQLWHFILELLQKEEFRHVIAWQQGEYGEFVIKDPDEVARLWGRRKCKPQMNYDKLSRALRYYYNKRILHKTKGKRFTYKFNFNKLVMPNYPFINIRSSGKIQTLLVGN
Outline: as §1

Sequence of ELF1 (P32519 whole entry): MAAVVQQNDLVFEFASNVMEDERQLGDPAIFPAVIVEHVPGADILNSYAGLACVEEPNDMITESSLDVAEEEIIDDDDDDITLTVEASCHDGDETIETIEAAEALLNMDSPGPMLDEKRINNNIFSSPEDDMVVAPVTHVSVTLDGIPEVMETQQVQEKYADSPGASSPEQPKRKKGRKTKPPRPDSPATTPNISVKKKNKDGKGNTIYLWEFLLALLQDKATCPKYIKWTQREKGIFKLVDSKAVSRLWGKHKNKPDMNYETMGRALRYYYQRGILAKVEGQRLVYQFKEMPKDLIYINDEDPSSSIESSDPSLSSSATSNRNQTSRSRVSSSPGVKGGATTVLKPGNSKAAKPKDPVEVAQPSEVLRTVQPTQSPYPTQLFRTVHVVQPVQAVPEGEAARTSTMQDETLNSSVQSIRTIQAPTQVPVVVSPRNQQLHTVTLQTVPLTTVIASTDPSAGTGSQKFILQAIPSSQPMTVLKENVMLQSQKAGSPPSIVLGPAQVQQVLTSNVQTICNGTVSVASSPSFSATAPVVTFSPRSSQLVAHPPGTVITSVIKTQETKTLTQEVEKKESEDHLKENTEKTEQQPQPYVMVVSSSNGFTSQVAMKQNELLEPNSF
Sequence of SPIB (Q01892 whole entry): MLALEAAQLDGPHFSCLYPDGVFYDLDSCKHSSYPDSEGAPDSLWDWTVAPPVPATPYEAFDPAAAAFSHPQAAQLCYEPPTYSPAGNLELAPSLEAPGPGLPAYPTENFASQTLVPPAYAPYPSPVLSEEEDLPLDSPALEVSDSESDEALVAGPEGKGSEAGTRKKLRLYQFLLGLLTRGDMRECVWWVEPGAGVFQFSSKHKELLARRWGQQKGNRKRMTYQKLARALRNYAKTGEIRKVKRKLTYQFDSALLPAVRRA
Sequence of ETV6 (P41212 whole entry): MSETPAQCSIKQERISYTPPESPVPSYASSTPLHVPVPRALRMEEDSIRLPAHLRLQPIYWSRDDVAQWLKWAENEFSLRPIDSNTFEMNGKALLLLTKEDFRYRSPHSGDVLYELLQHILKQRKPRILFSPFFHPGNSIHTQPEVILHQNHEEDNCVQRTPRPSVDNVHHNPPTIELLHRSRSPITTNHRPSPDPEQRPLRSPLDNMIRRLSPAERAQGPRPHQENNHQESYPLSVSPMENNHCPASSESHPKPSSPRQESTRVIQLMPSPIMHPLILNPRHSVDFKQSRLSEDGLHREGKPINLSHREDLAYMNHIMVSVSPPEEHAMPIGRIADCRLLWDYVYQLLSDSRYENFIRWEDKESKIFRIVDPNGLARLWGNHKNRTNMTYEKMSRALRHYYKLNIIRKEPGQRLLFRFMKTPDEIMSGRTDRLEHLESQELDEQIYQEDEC
Sequence of ETV5 (P41161 whole entry): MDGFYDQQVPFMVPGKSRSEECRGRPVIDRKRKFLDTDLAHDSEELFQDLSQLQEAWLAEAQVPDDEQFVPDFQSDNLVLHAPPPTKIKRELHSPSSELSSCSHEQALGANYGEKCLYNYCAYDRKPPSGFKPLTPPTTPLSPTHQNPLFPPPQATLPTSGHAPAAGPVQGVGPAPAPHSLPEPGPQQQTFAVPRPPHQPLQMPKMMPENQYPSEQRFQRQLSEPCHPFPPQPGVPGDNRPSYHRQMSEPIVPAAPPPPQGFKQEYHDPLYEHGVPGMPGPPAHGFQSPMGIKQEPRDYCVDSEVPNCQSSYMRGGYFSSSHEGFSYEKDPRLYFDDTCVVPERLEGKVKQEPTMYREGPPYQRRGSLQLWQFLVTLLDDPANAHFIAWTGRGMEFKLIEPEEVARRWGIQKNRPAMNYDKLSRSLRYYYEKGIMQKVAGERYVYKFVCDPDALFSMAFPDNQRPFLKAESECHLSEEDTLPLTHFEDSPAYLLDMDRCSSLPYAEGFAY
Sequence of ETV1 (P50549 whole entry): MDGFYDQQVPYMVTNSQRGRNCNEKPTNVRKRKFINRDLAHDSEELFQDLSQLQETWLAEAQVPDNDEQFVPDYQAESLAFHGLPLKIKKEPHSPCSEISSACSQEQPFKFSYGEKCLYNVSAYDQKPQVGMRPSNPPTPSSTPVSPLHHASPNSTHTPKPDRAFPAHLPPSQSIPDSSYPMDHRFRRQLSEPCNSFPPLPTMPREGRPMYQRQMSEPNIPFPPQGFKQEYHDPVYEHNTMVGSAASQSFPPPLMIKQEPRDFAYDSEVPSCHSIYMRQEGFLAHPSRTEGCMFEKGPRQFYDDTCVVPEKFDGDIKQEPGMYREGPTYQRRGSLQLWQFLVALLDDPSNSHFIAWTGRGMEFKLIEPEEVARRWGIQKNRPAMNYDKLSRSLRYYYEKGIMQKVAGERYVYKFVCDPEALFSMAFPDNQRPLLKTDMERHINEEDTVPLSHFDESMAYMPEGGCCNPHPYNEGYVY
Sequence of ELF4 (Q99607 whole entry): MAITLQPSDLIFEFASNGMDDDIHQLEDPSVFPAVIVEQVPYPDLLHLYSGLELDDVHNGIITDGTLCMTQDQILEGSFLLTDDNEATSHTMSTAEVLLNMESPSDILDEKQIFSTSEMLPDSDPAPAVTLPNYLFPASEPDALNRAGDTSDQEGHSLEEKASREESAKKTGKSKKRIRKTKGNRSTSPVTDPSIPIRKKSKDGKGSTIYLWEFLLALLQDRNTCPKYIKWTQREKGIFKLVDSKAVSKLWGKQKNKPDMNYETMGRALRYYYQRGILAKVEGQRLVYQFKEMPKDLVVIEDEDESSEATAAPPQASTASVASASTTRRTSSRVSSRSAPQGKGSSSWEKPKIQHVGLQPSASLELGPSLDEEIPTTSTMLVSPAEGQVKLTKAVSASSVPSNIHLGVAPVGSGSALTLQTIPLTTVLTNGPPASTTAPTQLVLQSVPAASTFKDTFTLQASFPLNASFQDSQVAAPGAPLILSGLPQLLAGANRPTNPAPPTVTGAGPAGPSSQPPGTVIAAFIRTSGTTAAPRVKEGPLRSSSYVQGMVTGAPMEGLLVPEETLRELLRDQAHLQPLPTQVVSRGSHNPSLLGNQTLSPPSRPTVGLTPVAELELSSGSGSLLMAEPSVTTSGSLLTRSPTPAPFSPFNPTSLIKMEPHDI

Sequence	binding signal (FLI1)	binding signal (GABPA)	binding signal (ERG)	binding signal (ELF1)	binding signal (SPIB)	binding signal (ETV5)	binding signal (ELF4)	binding signal (ELF3)	binding signal (ETV1)	binding signal (ETV3L)	binding signal (ETV6)	binding signal (EHF)	binding signal (SPI1)	binding signal (ETV2)	binding signal (ERF)	binding signal (ETS2)	binding signal (ETV3)
GGCTCG	1.06 fold enrichment (6-mer frequency, TF over GST control)	1.02 fold enrichment (6-mer frequency, TF over GST control)	1.02 fold enrichment (6-mer frequency, TF over GST control)	1.05 fold enrichment (6-mer frequency, TF over GST control)	1.12 fold enrichment (6-mer frequency, TF over GST control)	1.01 fold enrichment (6-mer frequency, TF over GST control)	1.06 fold enrichment (6-mer frequency, TF over GST control)	1 fold enrichment (6-mer frequency, TF over GST control)	1.01 fold enrichment (6-mer frequency, TF over GST control)	1.09 fold enrichment (6-mer frequency, TF over GST control)	1.06 fold enrichment (6-mer frequency, TF over GST control)	–	–	–	–	–	–
CGCGAC	1.08 fold enrichment (6-mer frequency, TF over GST control)	1.09 fold enrichment (6-mer frequency, TF over GST control)	1.04 fold enrichment (6-mer frequency, TF over GST control)	1.12 fold enrichment (6-mer frequency, TF over GST control)	1.11 fold enrichment (6-mer frequency, TF over GST control)	1.08 fold enrichment (6-mer frequency, TF over GST control)	1.09 fold enrichment (6-mer frequency, TF over GST control)	1.05 fold enrichment (6-mer frequency, TF over GST control)	1.06 fold enrichment (6-mer frequency, TF over GST control)	1.04 fold enrichment (6-mer frequency, TF over GST control)	1.04 fold enrichment (6-mer frequency, TF over GST control)	1.12 fold enrichment (6-mer frequency, TF over GST control)	1.08 fold enrichment (6-mer frequency, TF over GST control)	1.34 fold enrichment (6-mer frequency, TF over GST control)	1.16 fold enrichment (6-mer frequency, TF over GST control)	1.12 fold enrichment (6-mer frequency, TF over GST control)	1.04 fold enrichment (6-mer frequency, TF over GST control)
